Reference: paper PMC6792352, “Limited Chemical Structural Diversity Found to Modulate Thyroid Hormone Receptor in the Tox21 Chemical Library” (Environmental Health Perspectives, 2019)
Structures can show the parent of a compound that is named as a salt.

tested on: thyroid hormone receptor (endogenous TRα and TRβ); parameters: species or system GH3-TRE-Luc (rat pituitary); GH3-TRE-Luc luciferase reporter, antagonist mode against 1 nM T3, loss of signal, qHTS; conditions: read-out: Average AC50 (uM) GH3-TRE-Antag, antagonist mode, 1 nM T3, no GH3 cytotoxicity hit

Question: For `COC(=O)[C@H]1[C@H]2C[C@@H]3c4[nH]c5cc(OC)ccc5c4CCN3C[C@H]2C[C@@H](OC(=O)COc2ccc(OC)cc2)[C@@H]1OC` [Mefeserpine], which AC50 is on record?
Answer: 21.6 µM

Question: Which AC50 does the source give for `COc1ccc(-c2coc3cc(O)cc(O)c3c2=O)cc1` [Biochanin A] here?
Answer: 67 µM

Question: How did the AC50 turn out when `CC[C@H](NC(=O)c1cc(F)ccc1NS(=O)(=O)c1cccc2cccnc12)c1ccccc1` [AVE3295] was run?
Answer: 56.9 µM

Question: With `CC[N+](CC)(CC)CCOc1ccc(/C=C/c2ccccc2)cc1` [Stilonium iodide] as the compound, how does the AC50 read?
Answer: 27 µM

Question: `Oc1ccccc1Cc1ccccc1O` [2,2'-Bisphenol F] was tested. Which AC50 did it give?
Answer: > 90 µM

Question: Which AC50 does the source give for `CCCCCCCCc1ccc(S(=O)(=O)O)cc1` [Sodium 4-octylbenzenesulfonate] here?
Answer: 53 µM

Question: With `CN1CCCN=C1COC(=O)C(O)(c1ccccc1)C1CCCCC1` (stereo not drawn) [Oxyphencyclimine hydrochloride] as the compound, how does the AC50 read?
Answer: 43.3 µM

Question: For `Cc1ccc2nc(N)[nH]c(=O)c2c1Sc1ccncc1` [Nolatrexed dihydrochloride], which AC50 is on record?
Answer: 4.76 µM

Question: How did the AC50 turn out when `C=CC(=O)OCCOC(=O)CCC(=O)O` [4-[2-(Acryloyloxy)ethoxy]-4-oxobutanoic acid] was run?
Answer: 73 µM

Question: How did the AC50 turn out when `CCN(C(=O)c1cc(C)cc(OC[C@H](C)Nc2ccncc2)c1)C(C)C` [GW473178E methyl benzene sulphonic acid] was run?
Answer: 51.7 µM

Question: How did the AC50 turn out when `CC(C)Cc1ccc(C(C)C(=O)O)cc1` (stereo not drawn) [Ibuprofen] was run?
Answer: > 50 µM

Question: With `CCOC(=O)C(C)OC(=O)c1cc(Oc2ccc(C(F)(F)F)cc2Cl)ccc1[N+](=O)[O-]` (stereo not drawn) [Lactofen] as the compound, how does the AC50 read?
Answer: 81.8 µM

Question: Which AC50 does the source give for `Cc1c(F)c(F)c(COC(=O)[C@H]2[C@@H](/C=C(\Cl)C(F)(F)F)C2(C)C)c(F)c1F` (racemic) [Tefluthrin] here?
Answer: 59.6 µM

Question: `O=C(/C=C/c1ccccc1)OCc1ccccc1` [Benzyl cinnamate] was tested. Which AC50 did it give?
Answer: > 50 µM

Question: How did the AC50 turn out when `Clc1cccc(C(c2ccc3[nH]cnc3c2)n2ccnc2)c1` (stereo not drawn) [Liarozole hydrochloride] was run?
Answer: 38.6 µM

Question: Which AC50 does the source give for `CCCCCCCCCCC(=O)O` [Undecanoic acid] here?
Answer: 60.2 µM

Question: `O=C(O)C1=NN(c2ccc(S(=O)(=O)O)cc2)C(=O)C1N=Nc1ccc(S(=O)(=O)O)cc1` (stereo not drawn) [FD&C Yellow 5] was tested. Which AC50 did it give?
Answer: 6.01e-06 µM

Question: How did the AC50 turn out when `O=C(CCCN1CCC(C(=O)c2ccc(F)cc2)CC1)c1ccc(F)cc1` [Lenperone] was run?
Answer: 44.5 µM

Question: How did the AC50 turn out when `O=C(Nc1ccc([N+](=O)[O-])cc1)Nc1ccc([N+](=O)[O-])cc1` [4,4'-Dinitrodiphenylurea] was run?
Answer: 0.491 µM

Question: For `CC(C)(C)NCC(O)COc1ccc(NC(=O)NC2CCCCC2)cc1` (stereo not drawn) [Talinolol], which AC50 is on record?
Answer: 26.4 µM

Question: Which AC50 does the source give for `C[C@]12CC[C@@H]3c4ccc(O)cc4CC[C@H]3[C@@H]1CCC2=O` [Estrone] here?
Answer: 0.0388 µM

Question: How did the AC50 turn out when `Oc1ccc(-c2ccc(O)cc2)cc1` [4,4'-Biphenyldiol] was run?
Answer: 34.2 µM

Question: How did the AC50 turn out when `C#CCC(Cc1cnc2nc(N)nc(N)c2n1)c1ccc(C(=O)N[C@@H](CCC(=O)O)C(=O)O)cc1` (stereo partly drawn) [Pralatrexate] was run?
Answer: 0.687 µM

Question: With `CCOC(=O)NCCOc1ccc(Oc2ccccc2)cc1` [Fenoxycarb] as the compound, how does the AC50 read?
Answer: 75.9 µM

Question: For `CCCCCCC(=O)O[C@H]1CC[C@H]2[C@@H]3CCc4cc(O)ccc4[C@H]3CC[C@]12C` [Estradiol enanthate], which AC50 is on record?
Answer: 18.9 µM

Question: Which AC50 does the source give for `Nc1c2ccccc2nc2ccccc12` [9-Aminoacridine, monohydrochloride, monohydrate] here?
Answer: 3.62 µM

Question: `C[C@H]1O[C@@H](O[C@H]2[C@@H](O)C[C@H](O[C@H]3[C@@H](O)C[C@H](O[C@H]4CC[C@@]5(C)[C@H](CC[C@@H]6[C@@H]5CC[C@]5(C)[C@@H](C7=CC(=O)OC7)CC[C@]65O)C4)O[C@@H]3C)O[C@@H]2C)C[C@H](O)[C@@H]1O` [Digitoxin] was tested. Which AC50 did it give?
Answer: 40 µM

Question: For `CO[C@@H]1[C@H](OC(=O)/C=C/C=C/C=C/C=C/C(=O)O)CC[C@]2(CO2)[C@H]1[C@@]1(C)O[C@@H]1CC=C(C)C` [Fumagillin], which AC50 is on record?
Answer: 0.0177 µM

Question: `CCc1c2c(nc3ccc(OC(=O)N4CCC(N5CCCCC5)CC4)cc13)-c1cc3c(c(=O)n1C2)COC(=O)[C@]3(O)CC` [Irinotecan hydrochloride] was tested. Which AC50 did it give?
Answer: 19.1 µM

Question: For `COc1ccccc1NC(=O)c1cc2ccccc2cc1O` [3-Hydroxy-2-naphthoic o-anisidide], which AC50 is on record?
Answer: 10.4 µM

Question: How did the AC50 turn out when `OC(CCCN1CCCCC1)(c1ccccc1)c1ccccc1` [Diphenidol] was run?
Answer: 19 µM

Question: For `CCOC1O[C@H]([C@@H](COCc2ccccc2)OCc2ccccc2)[C@H](OCc2ccccc2)[C@H]1O` (stereo partly drawn) [Tribenoside], which AC50 is on record?
Answer: 11.1 µM

Question: For `CCOC(CN1CCN(CC(C)C(=O)c2ccccc2)CC1)c1ccccc1` (stereo not drawn) [Eprazinone dihydrochloride], which AC50 is on record?
Answer: 32.1 µM

Question: `Oc1ccccc1/C=N/Cc1ccccc1` [Norletimol] was tested. Which AC50 did it give?
Answer: > 50 µM

Question: For `ClC1C(Cl)C(Cl)C(Cl)C(Cl)C1Cl` (stereo not drawn) [alpha-1,2,3,4,5,6-Hexachlorocyclohexane], which AC50 is on record?
Answer: 26.5 µM

Question: With `CCCCCCCC(=O)Oc1c(Br)cc(C#N)cc1Br` [Bromoxynil octanoate] as the compound, how does the AC50 read?
Answer: 74 µM

Question: How did the AC50 turn out when `Cc1c(Cl)cccc1Nc1ccccc1C(=O)O` [Tolfenamic acid] was run?
Answer: 12.5 µM

Question: Which AC50 does the source give for `NC1CCN(c2nc3c(cc2F)c(=O)c(C(=O)O)cn3-c2ccc(F)cc2F)C1` (stereo not drawn) [Tosufloxacin toluenesulfonic acid] here?
Answer: 21.1 µM

Question: `CCCCCC[C@@H](O)C/C=C\CCCCCCCC(=O)O` [Potassium ricinoleate] was tested. Which AC50 did it give?
Answer: 31.8 µM
